“And” between values parts separate entries of the source, which are not always exact repeats. Identical values can stand only once. About 2,000 (36%) of roughly 5,500 compounds were called active. Roughly 18% stayed inconclusive and do not appear here. Cut-off read from the data, not from the text of the source: active = normalized growth mostly below about 0.91 (no sharp cut-off); inconclusive = no clear call, values can overlap the other calls; inactive = mostly above about 0.92. Some of the results follow.
Experiment: chemical genetic growth profiling, strain panel (AID 1159580);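 note: tested at 20 µM; growth read once vehicle control cultures reached saturation at 30 °C; 1 = growth at the plate median or of vehicle wells; lower values mean less growth of the strain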
Settings: S. cerevisiae deletion strains, growth OD

Measured: normalized growth

Nc1cc(-c2ccncc2)c[nH]c1=O
active: locus YAL021C, strain ccr4, hits give low values 0.86 | locus YAL026C, strain drs2, hits give low values 0.802 | locus YAL030W, strain snc1, hits give low values 0.885 | locus YBL061C, strain skt5, hits give low values 0.899 | locus YBR009C, strain hhf1, hits give low values 0.671 | locus YBR023C, strain chs3, hits give low values 0.832 | locus YBR231C, strain swc5, hits give low values 0.562 | locus YBR279W, strain paf1, hits give low values 0.63 | locus YCL011C, strain gbp2, hits give low values 0.833 | locus YCL016C, strain dcc1, hits give low values 0.567 | locus YCL061C, strain MRC1, hits give low values 0.901 | locus YCL069W, strain vba3, hits give low values 0.757 | locus YDL134C, strain PPH21, hits give low values 0.823 | locus YDR069C, strain doa4, hits give low values 0.885 | locus YDR297W, strain sur2, hits give low values 0.856 | locus YDR318W, strain mcm21, hits give low values 0.809 | locus YDR334W, strain swr1, hits give low values 0.664 | locus YDR388W, hits give low values 0.919 | locus YDR392W, strain spt3, hits give low values 0.265 | locus YEL003W, strain gim4, hits give low values 0.624 | locus YEL061C, strain CIN8 (second series), hits give low values 0.787 | locus YER016W, strain bim1, hits give low values 0.672 | locus YER155C, strain BEM2 (second series), hits give low values 0.368 | locus YER167W, strain BCK2, hits give low values 0.86 | locus YFR010W, strain ubp6, hits give low values 0.863 | locus YGL086W, strain mad1, hits give low values 0.872 | locus YGL173C, strain kem1, hits give low values 0.715 | locus YGL240W, strain doc1, hits give low values 0.684 | locus YGL248W, strain PDE1, hits give low values 0.678 | locus YGL253W, strain hxk2, hits give low values 0.523 | locus YGR078C, strain PAC10, hits give low values 0.527 | locus YGR252W, strain gcn5, hits give low values 0.706 | locus YHR013C, strain ard1, hits give low values 0.506 | locus YHR027C, strain rpn1, hits give low values 0.872 | locus YHR142W, strain chs7, hits give low values 0.705 | locus YIL066C, strain RNR3, hits give low values 0.74 | locus YJL095W, strain BCK1 (second series), hits give low values 0.714 | locus YJL164C, strain tpk1, hits give low values 0.69 | locus YJL166W, strain qcr8, hits give low values 0.539 | locus YJL187C, strain SWE1, hits give low values 0.755
inactive: locus YBR021W, strain FUR4, hits give low values 0.952 | locus YBR171W, strain sec66, hits give low values 0.966 | locus YBR229C, strain ROT2, hits give low values 0.952 | locus YCL029C, strain bik1, hits give low values 0.988 | locus YCR088W, strain abp1, hits give low values 0.925 | locus YDL005C, strain med2, hits give low values 0.971 | locus YDL035C, strain GPR1, hits give low values 0.907 | locus YDL040C, strain nat1, hits give low values 0.936 | locus YDL074C, strain BRE1, hits give low values 0.913 | locus YDL101C, strain DUN1, hits give low values 0.994 | locus YDL185W, strain tfp1, hits give low values 0.973 | locus YDL192W, strain arf1, hits give low values 0.974 | locus YDR001C, strain nth1, hits give low values 0.972 | locus YDR101C, strain arx1, hits give low values 0.977 | locus YDR137W, strain rgp1, hits give low values 0.976 | locus YDR159W, strain sac3, hits give low values 0.928 | locus YDR162C, strain NBP2, hits give low values 0.949 | locus YDR195W, strain ref2 0.951 | locus YDR335W, strain msn5, hits give low values 0.934 | locus YDR502C, strain sam2, hits give low values 0.926 | locus YEL037C, strain rad23, hits give low values 0.937 | locus YEL061C, strain CIN8, hits give low values 0.98 | locus YER015W, strain faa2, hits give low values 0.993 | locus YER110C, hits give low values 0.983 | locus YER111C, strain swi4, hits give low values 0.979 | locus YER155C, strain BEM2, hits give low values 0.963 | locus YGL078C, strain dbp3, hits give low values 0.976 | locus YGL167C, strain pmr1, hits give low values 0.974 | locus YGL227W, strain vid30, hits give low values 0.96 | locus YGR135W, strain pre9, hits give low values 0.945 | locus YGR229C, strain SMI1, hits give low values 0.923 | locus YHR030C, strain SLT2, hits give low values 0.959 and 1.04 | locus YHR079C, strain IRE1 (second series), hits give low values 0.988 | locus YHR079C, strain IRE1, hits give low values 1.04 | locus YHR094C, strain hxt1, hits give low values 0.978 | locus YHR129C, strain ARP1, hits give low values 0.961 | locus YHR200W, strain rpn10, hits give low values 0.974 | locus YIL073C, strain SPO22, hits give low values 0.713 | locus YIL125W, strain kgd1, hits give low values 0.982 | locus YIR030C, strain dcg1, hits give low values 0.988 | locus YJL092W, strain hpr5, hits give low values 0.923 | locus YJL095W, strain BCK1, hits give low values 0.961 and 1.01 | locus YJL115W, strain asf1, hits give low values 0.932 | locus YJL129C, strain trk1, hits give low values 0.94 | locus YJL134W, strain LCB3, hits give low values 0.994 | locus YJL154C, strain vps35, hits give low values 0.964 | locus YJL168C, strain set2, hits give low values 0.986 | locus YJL187C, strain SWE1 (second series), hits give low values 0.96

Source: PubChem BioAssay AID1159580 (chemical genetic matrix, 2015)
